The nature of this assay: inducers of human heat shock response, cell-based, HSE luciferase (AID 1611). The following applies: human cells, HSE-luciferase heat shock reporter; stronger effect = higher value.
On to `NCC(O)c1ccc(O)cc1` (centres undefined), for which the fold change was 1.61.

For `O=[N+]([O-])c1cc(O)c(O)c([N+](=O)[O-])c1`, the fold change came out at 0.87.

`CC(=O)OCC1=C(C(=O)O)N2C(=O)[C@@H](NC(=O)CCCC(N)C(=O)O)C2SC1` (some centres undefined): the fold change was 0.85. As for `[N-]=[N+]=CC(=O)OCC(N)C(=O)O` (centres undefined), the fold change turned out to be 1.29. With `N#CC(O[C@@H]1O[C@H](CO[C@@H]2O[C@H](CO)[C@@H](O)[C@H](O)[C@H]2O)[C@@H](O)[C@H](O)[C@H]1O)c1ccccc1` (some centres undefined) the figure was 0.7; with `CC(=O)C1=C(O)C2C3c4c[nH]c5cccc(c45)CC3C(C)(C)N2C1=O` (centres undefined), 1.11; with `Clc1ccc(COC(Cn2ccnc2)c2ccc(Cl)cc2Cl)c(Cl)c1` (centres undefined), 0.8.

Turning to `NC(=O)CN1CCCC1=O`, the fold change was 0.86.

Consider `C[C@H]1O[C@@H](O[C@H]2[C@@H](O)C[C@H](O[C@H]3[C@@H](O)C[C@H](O[C@H]4CC[C@]5(C)C6CC[C@]7(C)[C@@H](C8=CC(=O)OC8)CC[C@]7(O)C6CC[C@@H]5C4)O[C@@H]3C)O[C@@H]2C)C[C@H](O)[C@@H]1O` (some centres undefined), for which the fold change was 78.

Consider `CCC1(CC)C(=O)C=CNC1=O`, for which the fold change turned out to be 1.24. With `CNC(C)C(O)c1ccccc1` (centres undefined) the figure was 0.96; with `C[C@H](N)[C@H](O)c1ccc(O)c(O)c1`, 1.53; with `NCC(CC(=O)O)c1ccc(Cl)cc1` (centres undefined), 1.37. Consider `C[C@@H]1C[C@@H]([C@H](O)CC2CC(=O)NC(=O)C2)C(=O)[C@@H](C)C1`, for which the fold change amounted to 0.84. With `O=c1[nH]oc2c1CCNC2` the figure was 1.02; with `CC[C@@H]1/C=C/C=C/C[C@H](C)[C@@H](O)[C@](C)(O)C(=O)[C@H](C)[C@@H](O)[C@H](C)C(=O)[C@H](C)[C@@H](O)[C@H](C)/C=C/C(=O)O[C@H]2[C@@H](C)[C@@H](CC1)O[C@@]1(CC[C@@H](C)[C@@H](C[C@H](C)O)O1)[C@@H]2C`, 1.06; with `CN(C)[C@@H]1C(=O)C(C(N)=O)=C(O)[C@@]2(O)C(=O)C3=C(O)c4c(O)ccc(Cl)c4[C@@](C)(O)[C@H]3C[C@@H]12`, 0.9.

On to `CC(=O)[O][Hg][c]1ccccc1`, for which the fold change came to 1.14. To `CCN1C[C@@]2(COC)C3[C@@H](OC)[C@H]4[C@@H]1[C@]3(C(OC)C[C@H]2O)C1C[C@@]2(O)[C@H](OC(=O)c3ccccc3)C1[C@]4(OC(C)=O)[C@@H](O)[C@@H]2OC` (some centres undefined) belongs 0.98; to `C=C[C@H]1CN2CC[C@H]1C[C@@H]2[C@H](O)c1ccnc2ccccc12`, 1.18; to `CN(C)[C@@H]1C(=O)C(C(N)=O)=C(O)[C@@]2(O)C(=O)C3=C(O)c4c(O)cccc4[C@@](C)(O)[C@H]3[C@H](O)[C@@H]12`, 1.27.

Turning to `C#CC1(O)CCC2C3CCC4=CC(=O)CCC4(C)C3CCC21C` (centres undefined), the fold change was determined as 0.91. With `Cc1cc2c(C(C)C)c(O)c(O)c(C=O)c2c(O)c1-c1c(C)cc2c(C(C)C)c(O)c(O)c(C=O)c2c1O` the figure was 0.95; with `CC1[C@H](C)OC(=O)CC(O)CC(O)CC(O)CCC(O)C(O)C[C@]2(O)CC(O)C(C(=O)O)C(CC(OC3O[C@H](C)[C@@H](O)[C@H](N)[C@@H]3O)/C=C/C=C/C=C/C=C/CC/C=C/C=C/[C@H](C)[C@H]1O)O2` (some centres undefined), 1.2. Regarding `CCCCC[C@H]1C(=O)O[C@H](C)[C@H](NC(=O)c2cccc(NC=O)c2O)C(=O)O[C@@H](C)[C@@H]1OC(=O)CC(C)C`, the fold change is 0.64. Turning to `N#C/C(=C\c1ccc(O)cc1)C(=O)O`, the fold change stood at 1.34. To `COc1ccc2c(c1OC)C(=O)O[C@H]2[C@H]1c2cc3c(cc2CCN1C)OCO3` belongs 0.8. With `Clc1ccc(COC(Cn2ccnc2)c2ccc(Cl)cc2Cl)cc1` (centres undefined) the figure was 1.04; with `CNC(C)(C)Cc1ccccc1`, 1.1. With `C=CCN1CC[C@]23c4c5ccc(O)c4OC2C(=O)CC[C@@]3(O)[C@H]1C5` (some centres undefined) the figure was 1.1.

Consider `CC(=O)Nc1cc([As](=O)(O)O)ccc1O`, for which the fold change was determined as 0.73. With `O=P1(N(CCCl)CCCl)NCCCO1` (centres undefined) the figure was 0.79. Take `Clc1ccc(CSC(Cn2ccnc2)c2ccc(Cl)cc2Cl)cc1` (centres undefined): the fold change came to 0.83. With `COc1cc([C@@H]2c3cc4c(cc3[C@H](O)[C@H]3COC(=O)[C@H]23)OCO4)cc(OC)c1OC` the figure was 0.57; with `CC(=O)OC1CN2CCC1CC2` (centres undefined), 0.77; with `CC(CCc1ccccc1)NC(C)C(O)c1ccc(O)cc1` (centres undefined), 1.23. With `CCCCCCCCCCCCCCCC[N+](C)(C)C` the figure was 0.93; with `C[C@@H]([C@H](O)c1ccccc1)N(C)C`, 1.08; with `CNC1(c2ccccc2Cl)CCCCC1=O` (centres undefined), 1.39.

Values taken from PubChem BioAssay AID1611 (NINDS Approved Drug Screening Program, 2009).
